Many of the other results were omitted from the sample, so hits are more common in it than they were.
KDM5B inh = KDM5B demethylase inhibition. actives 2.6% (n = 220,000). KDM5B demethylase, FDH-coupled NADH fluorescence (FDH is formaldehyde dehydrogenase). Potency, µM (series often up to 57.7 µM), actives largely listed as inhibitors; active means well fitted inhibition curve with a large enough effect; further: 0% is about no effect; nearly all actives have a fitted effect of over 70% in size
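Measured: NADH fluorescence change, 30 min, RT. System: KDM5BΔAP 200 nM final, H3K4me3 peptide, α-KG, Fe(II), ascorbate, NAD⁺ plus FDH, pH 7.5 HEPES. Compounds: titrated, 10 min pre-incubation with enzyme.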
Starred values were filed as active, the others as inactive; i = inactive. Potency means the concentration at half of the fitted maximal effect.

SMILES	KDM5B inh
CC(C)(Oc1nn(CC2CC2)c2ccc(CN3CCCC3)cc12)C(=O)NCC(F)(F)F	35.5µM*
Cn1cccc1C(=O)NCc1ccc(Cl)cc1	i
CCOc1ccc(-c2cc3c(=O)n(CCNC(=O)c4cnccn4)ccn3n2)cc1	25.1µM*
CC(C)NC(=O)CN1CCN(C(=O)c2ccc3ccccc3n2)CC1	i
O=C(Nc1nn(Cc2ccccc2)c2cccc(N3CCOCC3)c12)C1CCC1	25.1µM*
O=C(NCC1CCCCC1)C1(CCO)CCN(c2ncccn2)C1 (centres undefined)	31.6µM*
CC(C)CC(=O)N[C@H](C)c1onc(-c2cccnc2)c1C(=O)O	i
O=C(NCCc1noc(-c2cccnc2)n1)C1(c2ccccc2)CC1	i
COc1ccc(-c2nc3c(c(=O)[nH]2)CCN(C(=O)c2ccccc2OC(F)(F)F)C3)cc1	i
COCC(=O)Nc1ccc(-c2noc([C@@H]3CCCN3C)n2)cn1	i
O=C(Cc1noc(C(=O)NCc2ccccc2Cl)n1)Nc1cccc2ncccc12	i
COc1cccc([S+](=O)([O-])N2CCC3(C2)C(=O)N(C)c2ccccc23)c1 (centres undefined)	i
Cc1nn2c(c1-c1ccccc1OCc1ccccc1)N(C(=O)C1CCOCC1)CCC2	i
CN(c1ccccc1)c1ccc2c(n1)CN(Cc1ccc(F)cc1)C(=O)CO2	31.6µM*
CN(Cc1ccccc1)C(=O)c1cc(-c2ccncc2)nc2ccccc12	i
O=C(NCc1c[nH]c2ncccc12)C1CCCC1	i
COc1c(Cl)cc(C(=O)Oc2cccc(C)c2)cc1Cl	i
Cc1nc(NCc2ccc(N3CCCC3=O)cc2)cc(C2CC(O)C2)n1 (centres undefined)	i
CC(=O)N1CCN(c2nc3c(s2)CC(C(=O)NCc2ccc(C(C)C)cc2)CC3)CC1 (centres undefined)	i
CCCc1noc(-c2ccn3c(CNC(=O)C(C)Oc4ccccc4)nnc3c2)n1 (centres undefined)	25.1µM*
O=C(NCCc1ccc(Cl)cc1)c1nc(-c2ccc(F)cc2)c2ccccn12	25.1µM*
COc1ccc(C(=O)NCc2csc(C(C)C)n2)cc1OC1CCN(C(C)=O)CC1	i
COC(=O)c1cccc(OC(=O)c2cccs2)c1	i
O=C(C1CC1)N1CCC(Cc2nc(-c3ccccc3)n[nH]2)C1 (centres undefined)	i
COc1ccc(NS(=O)(=O)c2cc(Cl)ccc2Cl)cc1S(=O)(=O)N1CCOCC1	i
SMILES	KDM5B inh
CCOc1cc(/C=C/C(=O)c2ccc(OC)c(Br)c2)ccc1OC	i
CN1N=C(C(=O)N2CCc3c(nc(-c4ccncc4)[nH]c3=O)C2)CCC1=O	i
COc1ccc(C(=O)NCC(=O)N2CCCCCCNC(=O)CC2c2ccccc2)cc1 (centres undefined)	i
COc1ccc(OCc2nc(C3CN(C(=O)Cc4c[nH]c5ccccc45)C3)no2)cc1	i
COCCN1C(=O)[C@@H]2C[C@@H](CN2C(=O)C2CCOCC2)Oc2ccccc21	i
O=C(Nc1ccc(-c2nc3ccccc3o2)cc1)C(F)(F)F	i
N#Cc1ccccc1COC(=O)C(c1ccccc1)c1ccccc1	i
Cc1cc(C(=O)N2CCC(N3C(=O)C(OCC4CC4)C34CCOCC4)CC2)n(C)n1 (centres undefined)	i
CNC(=O)c1cccc(-c2cnc3[nH]cc(CC(=O)NCc4cccs4)c3c2)c1	i
CCS(=O)(=O)Nc1ccc(C)n(CC(=O)N2CCCCCC2)c1=O	i
COc1ccc(-c2c(NC(=O)c3cc(OC)c(OC)c(OC)c3)oc3ccc(Cl)cc3c2=O)cc1	i
O=C(N[C@@H]1CCC[C@@H]1C(=O)NC1CCCCCC1)c1ccncc1	i
O=C(CC(F)(F)F)N1CCC(N2C(=O)C(O)C23CCCCC3)CC1 (centres undefined)	i
CCOC(=O)c1ccc(NC(=O)CSc2nc(CCSC)c(C)[nH]2)cc1	i
Cc1ccc(C)c(NC(=O)c2csc3c2CCCCC3)c1	i
CC(=O)Nc1cccc(NC(=O)c2cc(C(C)C)nc3ccccc23)c1	i
COCCCNC(=O)c1c[nH]c2ncccc12	i
CCc1ccc(NC(=O)CSc2cn(CC(=O)N3CCCC3)c3ccccc23)cc1	i
O=C(N[C@H]1CCN2C(=O)c3cc(-c4ccc(F)cc4F)ccc3NC(=O)[C@@H]2C1)c1cccs1	i
Cc1sc2ncnc(N3CCC(C(=O)Nc4cccc(S(=O)(=O)N5CCCC5)c4)CC3)c2c1C	i
CN(C)C(=O)c1nc(-c2ccc(Cl)nc2)c2ccccn12	112µM*
Cc1cccc(CNC(=O)Cc2ccc(N(Cc3ccccc3)C(=O)c3ccco3)cc2)c1	i
O=C(c1cc(-c2ccc(F)cc2)nc2ccccc12)N1CCC(c2nc(C3CCOCC3)no2)C1 (centres undefined)	28.2µM*
COc1ccc(OC)c(NS(=O)(=O)c2ccc(-c3cnc(C)o3)cc2)c1	i
COc1ccc2nc3n(c2c1)[C@@H](CNS(=O)(=O)c1ccc(F)cc1)COC3	i
SMILES	KDM5B inh
COc1ccc(CN2CCOC[C@H]2c2ncc(C(C)(C)C)[nH]2)cc1	i
Cc1cc(=O)oc2cc(OCC(=O)N(C)C3(C#N)CCCCC3)c(Cl)cc12	i
CN1CCCC1COc1ccc2c(n1)CN(Cc1ccc(C(F)(F)F)cc1)C(=O)CO2 (centres undefined)	i
Cc1ccc2nc(C3CCN(Cc4ccccc4)CC3)[nH]c(=O)c2c1	i
O=C(NCc1cccnc1N1CCOCC1)c1cnn(-c2ccc(Cl)cc2)c1	i
Cc1ccc(-n2ncc(C(=O)NC3CCCCC3)c2N)cc1	i
O=C(Nc1ccnn1C1CCN(Cc2nccs2)CC1)c1ccc2c(c1)OCO2	i
CC1=C(C(=O)Nc2cccc(C(F)(F)F)c2)C(c2ccc(Cl)cc2)n2ncnc2N1 (centres undefined)	i
CNC(=O)c1ccc2nc(CCc3ccccc3)oc2c1	i
Cc1nn2c(NCCc3ncc[nH]3)cc(-c3ccccc3)nc2c1C	31.6µM*
CC(=O)N1CCN(c2nc(-c3c(C)noc3C)cc3cc(C(C)C)oc23)CC1	i
Cn1nccc1C(=O)N1C[C@@H](Oc2cccnc2)C[C@H]1C(=O)N1CCCC1	i
CO[C@@H]1COCC[C@H]1NC(=O)CCc1ccc(-c2ccc(Cl)cc2)[nH]1	28.2µM*
O=C(Cc1cccc(F)c1)NCc1nnc2c(-c3nc(C4CC4)no3)cccn12	31.6µM*
Cc1cn2nc(C(=O)Nc3ccc(C)c(F)c3)cc2c(N2CCSCC2)n1	25.1µM*
Cc1ccc(C)c(C(=O)OCC(=O)c2c[nH]c3ccccc23)c1	i
O=C1CC2CCN(Cc3nc4ccccc4s3)CC2CCN1 (centres undefined)	i
Cc1ccc(-c2csc(Nc3cc(C)ccc3C)n2)cc1	i
Cc1ccc(S(=O)(=O)NC[C@H]2O[C@H](Cc3cc(-c4cccc(O)c4)on3)CC[C@@H]2O)cc1	i
COc1ccc(C(=O)C(C#N)C(=O)c2ccc(C)c(OC)c2)cc1 (centres undefined)	i
O=C(CN1CC2CC(C1)[C@H]1CCCC(=O)N1C2)Nc1ccc(N2CCOCC2)cc1 (some centres undefined)	i
COCCN1CCOc2nc(-c3cc(F)cc(OC)c3)ncc2C1=O	31.6µM*
O=C(CCNc1c(-c2ccccc2)nc2cnccn12)N1CCCC1	28.2µM*

From PubChem
